Each structure is given as a SMILES string. “And” between values parts separate entries of the source, which are not always exact repeats. Identical values can stand only once. Results filed as inconclusive are left out. Where a structure was tested more than once in an assay, its records may differ in their call. The source made the active and inactive calls. Unless noted, calls follow the shape of the dose curve; as a rule, active = well fitted curve in the direction sought with a large enough effect in the repeat runs; inconclusive = weak or mixed curves; inactive = no such curve, though single readings can be large; an effect the other way counts as inactive or inconclusive.

Test [1] can be described thus: qHTS assay to identify small molecule agonists of the constitutive androstane receptor (CAR) signaling pathway - cell viability counter screen (AID 1224836). Also: nearly all actives have a fitted effect of over 45% in size. The method, boiled down:
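Double-stable HepG2 hepatoma cells (hCAR plus CYP2B6-2.2kb) are treated for 23 h at 37 C with test compounds in 15-point concentration series. PK11195 at 0.75 uM final is co-added. Cell viability is quantified by CellTiter-Fluor.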
On the technique in general: Quantitative high-throughput screening tests each substance at several concentrations.

The nature of test [2]: qHTS assay to identify small molecule antagonists of the constitutive androstane receptor (CAR) signaling pathway - cell viability counter screen (AID 1224837). Also: nearly all actives have a fitted effect of over 45% in size. The method, boiled down: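 HepG2 cells stably carrying hCAR and CYP2B6-2.2kb reporter, stimulated with 50 nM CITCO and compounds at 15 concentrations for 23 h at 37 C. Viability measured by CellTiter-Fluor fluorescence.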

Test [3] deals with Nuclear receptor subfamily 1 group I member 3 (Homo sapiens) (UniProt Q14994). Put plainly: qHTS assay to identify small molecule antagonists of the constitutive androstane receptor (CAR) signaling pathway (AID 1224838). Also: nearly all actives have a fitted effect of over 40% in size. The method, boiled down: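 HepG2 cells stably carrying hCAR and a CYP2B6-2.2kb luciferase reporter, seeded 4 hrs before compound (15 concentrations). Stimulated with 50 nM CITCO for 24 hr at 37 C. ONE-Glo luminescence read after 30 min at room temperature.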

The target is the same in test [4]. Put plainly: qHTS assay to identify small molecule agonists of the constitutive androstane receptor (CAR) signaling pathway (AID 1224839). Also: nearly all actives have a fitted effect of over 15% in size. The method, boiled down:
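Readout: firefly luciferase luminescence via ONE-Glo. System: HepG2 double-stable for hCAR and CYP2B6-2.2kb. Conditions: 15-point compound titration, PK11195 at 0.75 uM final, 24 h incubation.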

A short description of test [5]: qHTS assay to identify small molecule antagonists of the estrogen related receptor signaling pathway with the pleiotropic PPARgamma coactivator (PGC) from Tox21 10K library - cell viability counter screen (AID 1224840; active = well fitted cell-killing curve with a large enough effect in the repeat runs, not every such curve was filed as active; also: nearly all actives have a fitted effect of over 40% in size). The method, boiled down: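 PGC/ERR cells (2,000/well) plated 6 h, then compound-treated for 17.5 h at 37 C. Viability measured by CellTiter-Fluor fluorescence after 30 min at 37 C, multiplexed with the pathway assay.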

The target in test [6] is Thyrotropin receptor (Homo sapiens) (UniProt P16473). Nature of the test: qHTS assay to identify small molecule agonists of the thyroid stimulating hormone receptor (TSHR) signaling pathway (AID 1224843; calls by dose curve; also: nearly all actives have a fitted effect of over 45% in size). The method, boiled down: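 Cell line HEK293 with TSHR; density 800/well. Exposure 30 min RT. Readout HTRF cAMP (cAMP-d2/anti-cAMP-cryptate), 1 h RT before reading.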
Test [7] can be described thus: qHTS assay to identify small molecule agonists of the hypoxia (HIF-1) signaling pathway - cell viability counter screen (AID 1224844; calls by dose curve; also: nearly all actives have a fitted effect of over 50% in size). The method, boiled down: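 HRE-bla ME-180 cells, 2,000/well in 0.5% dialyzed FBS medium, treated 17 h at 37C with compounds. Viability read in the same wells as the bla reporter, by CellTiter-Glo luminescence after 30 min at room temperature.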

Test [8] deals with Luciferin 4-monooxygenase (Photinus pyralis) (UniProt P08659). Nature of the test: qHTS assay to identify small molecule inhibitors of firefly luciferase (AID 1224835). Also: nearly all actives have a fitted effect of over 25% in size. The method, boiled down:
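Quantitative HTS format; KM concentrations of both substrates. Purified P. pyralis FLuc activity quantified from luminescence images.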

A short description of test [9]: qHTS assay to identify small molecule antagonists of the estrogen related receptor signaling pathway with the pleiotropic PPARgamma coactivator (PGC) from Tox21 10K library (AID 1224841; call rule not given here; also: actives are mostly falling curves and most rising ones were filed inactive; nearly all actives have a fitted effect of over 50% in size). The method, boiled down: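 PGC/ERR cell line, 2,000 cells/well, pre-incubated 6 hours at 37 C, then exposed to compounds for 18 hours at 37 C; luciferase read with One-Glo luminescence after 30 min at room temperature.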

Test [10] can be described thus: qHTS assay to identify small molecule agonists of the estrogen related receptor signaling pathway with the pleiotropic PPARgamma coactivator (PGC) from Tox21 10K library (AID 1224842). Also: nearly all actives have a fitted effect of over 15% in size. The method, boiled down: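 PGC/ERR reporter cells (NTP line) were seeded 2,000 per well, rested 6 h at 37 C/5% CO2, then pin-dosed with compounds in DMSO for 18 h at 37 C; luciferase read by One-Glo luminescence after 30 min at room temperature.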
Potency is read from the fitted curve at half-maximal effect.

Sequence of Luciferin 4-monooxygenase (Photinus pyralis) (P08659 whole entry, looked up): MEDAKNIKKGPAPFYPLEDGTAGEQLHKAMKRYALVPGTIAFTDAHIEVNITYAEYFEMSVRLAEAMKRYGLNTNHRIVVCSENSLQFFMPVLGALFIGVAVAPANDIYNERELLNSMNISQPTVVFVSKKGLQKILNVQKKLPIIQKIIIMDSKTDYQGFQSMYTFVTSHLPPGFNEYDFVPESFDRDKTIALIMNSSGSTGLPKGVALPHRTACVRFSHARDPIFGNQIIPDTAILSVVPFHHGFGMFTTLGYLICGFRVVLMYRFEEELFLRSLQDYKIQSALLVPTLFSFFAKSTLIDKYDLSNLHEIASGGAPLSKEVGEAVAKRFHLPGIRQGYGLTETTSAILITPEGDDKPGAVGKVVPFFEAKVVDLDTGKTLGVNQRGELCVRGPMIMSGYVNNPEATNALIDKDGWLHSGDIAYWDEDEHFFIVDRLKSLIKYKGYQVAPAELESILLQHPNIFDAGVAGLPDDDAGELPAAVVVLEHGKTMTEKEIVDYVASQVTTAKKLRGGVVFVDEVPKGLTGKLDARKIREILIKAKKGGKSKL
Sequence of Thyrotropin receptor (Homo sapiens) (P16473 whole entry, looked up): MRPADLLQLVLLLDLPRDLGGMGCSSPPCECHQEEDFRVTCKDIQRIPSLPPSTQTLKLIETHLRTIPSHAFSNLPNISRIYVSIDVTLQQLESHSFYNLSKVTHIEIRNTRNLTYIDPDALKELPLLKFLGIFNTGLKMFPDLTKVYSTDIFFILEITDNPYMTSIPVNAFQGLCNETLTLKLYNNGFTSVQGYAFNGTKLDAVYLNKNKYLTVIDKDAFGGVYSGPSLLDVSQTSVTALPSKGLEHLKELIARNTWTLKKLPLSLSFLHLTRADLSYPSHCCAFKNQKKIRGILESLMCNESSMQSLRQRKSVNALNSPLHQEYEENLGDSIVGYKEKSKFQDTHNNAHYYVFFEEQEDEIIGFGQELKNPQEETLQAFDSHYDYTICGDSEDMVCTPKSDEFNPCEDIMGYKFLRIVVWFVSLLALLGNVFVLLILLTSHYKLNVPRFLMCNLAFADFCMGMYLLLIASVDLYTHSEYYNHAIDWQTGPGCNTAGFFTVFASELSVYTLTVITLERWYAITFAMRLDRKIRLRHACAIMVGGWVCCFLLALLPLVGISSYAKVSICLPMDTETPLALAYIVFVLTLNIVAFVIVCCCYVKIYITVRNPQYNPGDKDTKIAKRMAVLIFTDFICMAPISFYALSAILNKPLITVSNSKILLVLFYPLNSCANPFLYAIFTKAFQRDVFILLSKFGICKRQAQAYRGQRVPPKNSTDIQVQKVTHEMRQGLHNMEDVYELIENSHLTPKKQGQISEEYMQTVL
Sequence of Nuclear receptor subfamily 1 group I member 3 (Homo sapiens) (Q14994 whole entry, looked up): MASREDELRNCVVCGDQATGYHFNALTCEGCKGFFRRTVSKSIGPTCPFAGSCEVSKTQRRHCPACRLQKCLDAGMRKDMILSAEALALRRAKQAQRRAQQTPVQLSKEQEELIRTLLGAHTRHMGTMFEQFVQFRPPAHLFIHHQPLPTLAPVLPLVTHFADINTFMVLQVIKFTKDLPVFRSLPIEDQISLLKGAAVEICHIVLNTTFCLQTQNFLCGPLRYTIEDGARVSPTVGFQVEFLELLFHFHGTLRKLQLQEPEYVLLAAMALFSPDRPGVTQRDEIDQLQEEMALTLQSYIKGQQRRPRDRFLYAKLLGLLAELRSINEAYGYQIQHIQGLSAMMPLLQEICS

`CCCN[C@H]1CCc2nc(N)sc2C1`: the Potency entry in test [1], in [2], in test [3], in test [4], in [5] and in [6] was “inactive” in each case. In addition, the Potency entry in [7] is “inactive”.

For `CCCCCC(=O)O[C@]1(C(C)=O)CC[C@H]2[C@@H]3CCC4=CC(=O)CC[C@]4(C)[C@H]3CC[C@@]21C`, the Potency result in test [8], in [3], in [4], in test [9] and in test [10] was “inactive” throughout. Besides, the results for the Potency in [2], in test [5] and in test [7] were 48.2 µM (active), 54.1 µM (active) and 38.6 µM (active), respectively.

On to `C=CC(=O)OCCCCCCOC(=O)C=C`, for which the Potency entry in test [8], in test [1], in [4], in test [9] and in test [6] was “inactive” each time. Further, the Potency in test [5] was 48.6 µM (active); in [10] it was 21.7 µM (active).

With `OCCOCCN1CCN(C(c2ccccc2)c2ccc(Cl)cc2)CC1` (centres undefined), the Potency result in [8] was “inactive and 27.5 µM (active)”; in test [5], 47.9 µM (active) and inactive; in test [7] it was 9.64 µM (active). Besides, the Potency entry in [3], in test [4] and in [6] was “inactive” in each case.

As for `CCN(CC)c1ccc2c(C)cc(=O)oc2c1`, the Potency is 40.2 µM (active) and 35.6 µM (active) in [8]; 27.5 µM (active) and 48.6 µM (active) in test [4]. Moreover, the Potency entry in test [3], in [5], in test [6] and in test [7] was “inactive” in each case.

Turning to `Nc1cc(Cl)c(-c2cc(Cl)c(N)cc2Cl)cc1Cl`, the Potency result in test [8], in test [4], in test [10] and in [6] was “inactive” in each case. In addition, the Potency in test [3] is 13.7 µM (active) and 27.3 µM (active); in test [7], 38.9 µM (active).

Turning to `Cc1cc(Cc2cc(C)cc(C(C)(C)C)c2O)c(O)c(C(C)(C)C)c1`, the Potency result in test [8], in [4] and in test [10] was “inactive” each time. The Potency is 61.4 µM (active) in [1]; 19.4 µM (active) and 43.3 µM (active) in [3]; 48.8 µM (active) and 43.3 µM (active) in test [5]; 48.8 µM (active) and 30.6 µM (active) in [9]; 43.5 µM (active) and inactive in [6]; 9.82 µM (active) and 9.77 µM (active) in test [7].

For `COc1ccc(CCN2CCC(Nc3nc4ccccc4n3Cc3ccc(F)cc3)CC2)cc1`, the Potency in test [1] was 17.6 µM (active) and 29.8 µM (active); in test [2], 17.6 µM (active) and 29.8 µM (active); in [5], 19.8 µM (active) and 29.8 µM (active); in test [7], 12.6 µM (active). The Potency result in test [4], in [10] and in [6] was “inactive” throughout.

On to `CCn1c2ccccc2c2cc(N)ccc21`, for which the Potency entry in [1], in [2], in test [3], in test [5], in test [10] and in test [6] was “inactive” each time. The Potency entry in test [7] is “inactive”. For the same molecule, in [4], the Potency is 10.8 µM (active) and 15.4 µM (active) and 30.6 µM (active).

With `CCCCCCCCCCCCCC[P+](CCCC)(CCCC)CCCC`, the Potency in test [1] was 19.2 µM (active) and 24.3 µM (active); in [2], 17.1 µM (active) and 27.3 µM (active); in [5], 21.6 µM (active) and 27.3 µM (active); in [7], 21.8 µM (active) and 21.9 µM (active). In addition, the Potency entry in test [4] and in test [6] was “inactive” in each case.

Take `O=C(Nc1ccccc1SSc1ccccc1NC(=O)c1ccccc1)c1ccccc1`: the Potency in test [8] was 5.05 µM (active) and 2.52 µM (active); in [2], 19.4 µM (active) and 24.3 µM (active); in test [3], 21.8 µM (active) and 30.6 µM (active); in test [5], 30.8 µM (active) and 48.6 µM (active); in test [9] it was 27.4 µM (active) and 27.3 µM (active); in [7] it was 15.6 µM (active) and 21.9 µM (active). Moreover, the Potency entry in [4], in test [10] and in [6] was “inactive” in each case.

Turning to `CC(C)CCCCCCc1ccc(O)cc1`, the Potency is 36.2 µM (active) and inactive in test [8]; 1.11 µM (active) in test [3]; “inactive and 17.2 µM (active)” in test [4]; 48.6 µM (active) in test [5]; 11.2 µM (active) in [7].

Take `C=C(C)C(=O)O`: the Potency result in test [8], in test [1], in [2], in test [5] and in [7] was “inactive” each time.

For the origin of these results see PubChem BioAssay (Tox21).
